According to the supplement of paper PMC12636033:
± gives the standard deviation of the averaged measurements. Whole data set: some 33,000 sequences, median “E-score (rank enrichment, -0.5 to 0.5)” near -0.0028, cut for the highest 2% near 0.23. For the sample, the highest values were picked, then their nearest neighbours and some sequences at random.

system: 2Sb-muMax20 (muMax20 with two 1,3-bis(methyl)benzene Cys staples, A13C/A17C and Q88C/A92C, C-terminal Lys); experiment: PBM 8-mer E-score (E-score (rank enrichment, -0.5 to 0.5)); higher = stronger preferential binding
Description: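 Protein binding microarray (universal PBM chip covering all 10-mers in fixed probe flanks) with chemically synthesized human Max(13-93) bHLH-LZ analogs (not full-length Max) bearing noncanonical residues (hArg, Tha, Aib, Nle at 65) and aromatic Cys staples. Read-out per 8-mer (and its reverse complement): E-score (rank-based enrichment, -0.5 to 0.5) and Z-score of median probe intensity.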

In order of falling “PBM 8-mer E-score” value:
1. TACAATAA  0.331 ± 0.05
2. AATTGGGG  0.317 ± 0.0083
3. ACGTGGTG  0.316 ± 0.034
4. ATTATAAC  0.306 ± 0.0034
5. ACATAATA  0.302 ± 0.0096
6. AATTTCCC  0.301 ± 0.032
7. ACGTGGCT  0.291 ± 0.048
8. ATTGGGGC  0.284 ± 0.0076
9. AAGTGGGA  0.281 ± 0.018
10. CAGTATTA  0.28 ± 0.02
11. TATGGGGA  0.28 ± 0.014
12. ACGTGGAG  0.279 ± 0.0086
13. AACAACAC  0.2764 ± 0.0019
14. ATATAATA  0.274 ± 0.044
15. ACGTTATG  0.2695 ± 0.0015
16. CTTGGGGA  0.269 ± 0.046
17. CCCACTTA  0.2675 ± 0.00044
18. TACAACAA  0.268 ± 0.0087
19. AAGTGGGG  0.264 ± 0.032
20. GCGATCGC  0.261 ± 0.0046
21. ACGTGGGG  0.261 ± 0.045
22. CATTGGGG  0.255 ± 0.038
23. ATATAAGA  0.249 ± 0.011
24. ATCGTAAT  0.246 ± 0.023
25. GTGTATTA  0.244 ± 0.061
26. CTTAATAC  0.244 ± 0.042
27. ATTGGGGA  0.244 ± 0.0088
28. CCCACTCC  0.241 ± 0.017
29. ATTAATAC  0.241 ± 0.012
30. AATTGGGT  0.2396 ± 0.0021
31. ATTAACAC  0.239 ± 0.026
32. AATGAAGT  0.238 ± 0.026
33. ATTATACC  0.237 ± 0.011
34. CTTAATGC  0.234 ± 0.011
35. GATAATAC  0.234 ± 0.042
36. AAAATCCA  0.232 ± 0.0091
37. CACCTATA  0.232 ± 0.056
38. GTATAATA  0.226 ± 0.012
39. CACAACAC  0.219 ± 0.035
40. AATTGGGA  0.218 ± 0.012
41. ATGTATTA  0.216 ± 0.018
42. ACGTGGTA  0.216 ± 0.024
43. CACAACAA  0.212 ± 0.0096
44. GTATAAGA  0.212 ± 0.037
45. ACGTGGAT  0.207 ± 0.043
46. GTAGTGAA  0.206 ± 0.042
47. ATTATAAG  0.205 ± 0.057
48. ACGTGGGA  0.203 ± 0.044
49. AAGAATCG  0.202 ± 0.011
50. GCATAATA  0.195 ± 0.083
51. AACAACAA  0.194 ± 0.033
52. ATTGGGAA  0.192 ± 0.0077
53. GATAATAA  0.191 ± 0.037
54. ATTAATAG  0.186 ± 0.045
55. CCCACTTC  0.184 ± 0.051
56. ATTAATAA  0.177 ± 0.038
57. CTTAACAC  0.173 ± 0.015
58. CTTAATTC  0.173 ± 0.039
59. CATGGGGA  0.172 ± 0.05
60. ATTTTCCC  0.17 ± 0.024
61. ACGTGGGC  0.169 ± 0.022
62. GTTGGGGA  0.166 ± 0.092
63. GAATACAA  0.164 ± 0.0018
64. ATTGGGTA  0.161 ± 0.015
65. AATTGGGC  0.1581 ± 0.00092
66. AAGTATTA  0.157 ± 0.094
67. ATTAACAA  0.154 ± 0.00047
68. ATTAATGC  0.147 ± 0.069
69. AATGGGGA  0.143 ± 0.0043
70. AATTGGTG  0.142 ± 0.023
71. ACATAATC  0.142 ± 0.023
72. ATTATAAT  0.141 ± 0.034
73. GGAGTAGA  0.139 ± 0.0065
74. ATAGGGCG  0.138 ± 0.0092
75. AACAATAA  0.133 ± 0.017
76. TTAAAGAA  0.125 ± 0.032
77. GTTGCTAA  0.124 ± 0.023
78. ACACATAT  0.124 ± 0.021
79. GAGTATTA  0.12 ± 0.024
80. TACCTATA  0.116 ± 0.032
81. ACGTGGCA  0.114 ± 0.049
82. ACGTGGTC  0.111 ± 0.0094
83. ACGTTATA  0.105 ± 0.0054
84. ATTGGCAA  0.105 ± 0.047
85. AATACTCA  0.102 ± 0.013
86. AAGTGGGT  0.1 ± 0.0081
87. ATCGTAAA  0.0946 ± 0.014
88. GATTTCCC  0.0913 ± 0.071
89. GCCACAAA  0.0853 ± 0.099
90. ACACGTTA  0.08518 ± 0.00069
91. CCGATCGC  0.0847 ± 0.035
92. ATACTACG  0.0847 ± 0.053
93. AACCTATA  0.0842 ± 0.034
94. ATTATACG  0.0799 ± 0.014
95. AATTGGAG  0.0796 ± 0.067
96. CAATGGTA  0.0764 ± 0.11
97. ACGTTATC  0.0764 ± 0.057
98. GGGAAGGA  0.0711 ± 0.073
99. ATGTTGAC  0.0701 ± 0.026
100. ACTGAAAA  0.0674 ± 0.026
101. TCTCGCCA  0.0619 ± 0.024
102. GCGTAAAC  0.0507 ± 0.016
103. AATTCCAG  0.0496 ± 0.043
104. CACAATAA  0.0489 ± 0.053
105. ATTATACA  0.0477 ± 0.0088
106. AAACCGGG  0.0468 ± 0.0036
107. AAAAGGCA  0.0454 ± 0.064
108. AATAATAC  0.0444 ± 0.028
109. ACGATCGC  0.0439 ± 0.021
110. CATTCGAG  0.0428 ± 0.017
111. CTTCCCGC  0.0401 ± 0.037
112. GGAATGCA  0.038 ± 0.021
113. TAGTGGGA  0.038 ± 0.0028
114. CTATAATA  0.0375 ± 0.0029
115. ACACCTAT  0.0344 ± 0.0022
116. AATGAAGG  0.0344 ± 0.037
117. ATCGTAAG  0.0321 ± 0.021
118. CTTAATGA  0.0296 ± 0.046
119. TCCCCGAA  0.0276 ± 0.02
120. ACGGCTTA  0.0267 ± 0.027
121. CTGTATGC  0.0233 ± 0.062
122. AAGTGGGC  0.0223 ± 0.023
123. TAATGCGA  0.018 ± 0.0008
124. CAAATCCA  0.0168 ± 0.048
125. CTATAAGA  0.0167 ± 0.02
126. AATGAAGA  0.0161 ± 0.012
127. ACTAAAGT  0.0154 ± 0.055
128. ATTGGGGG  0.0136 ± 0.03
129. ATCAGCTA  0.00813 ± 0.027
130. CTTTCTCC  0.00231 ± 0.006
131. CCGATTGA  -0.00849 ± 0.0099
132. CAATGCTC  -0.0184 ± 0.021
133. AGCGCAAC  -0.0193 ± 0.035
134. CATTGGGA  -0.021 ± 0.0046
135. AGCATTGG  -0.0228 ± 0.0039
136. CCAACGCG  -0.0237 ± 0.021
137. ATGATCAG  -0.0255 ± 0.099
138. AACCGTGC  -0.0303 ± 0.0035
139. CTGTATTA  -0.0311 ± 0.058
140. GCAATTCC  -0.0345 ± 0.025
141. CCGTATCG  -0.0355 ± 0.019
142. CTTAGCTA  -0.0391 ± 0.023
143. ATTGGGCC  -0.04 ± 0.093
144. GAGTGGGA  -0.0417 ± 0.045
145. GCCACTTA  -0.042 ± 0.068
146. CACTTGAC  -0.0462 ± 0.076
147. CATACAGA  -0.0476 ± 0.0072
148. CGATACGA  -0.06 ± 0.12
149. CTTGGGAA  -0.0626 ± 0.05
150. CATTTCCG  -0.0659 ± 0.0054
151. GCGGAAGA  -0.0695 ± 0.055
152. CTTAATAA  -0.0695 ± 0.0064
153. GACAACAC  -0.0706 ± 0.0054
154. TTCCTCAA  -0.0714 ± 0.003
155. GAAATCCA  -0.0749 ± 0.093
156. ACGTGGCC  -0.0906 ± 0.018
157. GGACTCAA  -0.0969 ± 0.07
158. CCGTGGAG  -0.106 ± 0.074
159. CGTCCGTC  -0.11 ± 0.051
160. AAGGTCCT  -0.112 ± 0.078
161. TCATCAAA  -0.124 ± 0.034
162. CCAGACGC  -0.135 ± 0.041
163. CGGCTGAG  -0.16 ± 0.018
164. GCCACTCC  -0.166 ± 0.023
165. CCCACTCG  -0.168 ± 0.084
166. CACCTGCG  -0.168 ± 0.017
167. CATTGGGC  -0.173 ± 0.044
168. CGAGTCAG  -0.177 ± 0.05
169. CCACGGTA  -0.185 ± 0.042
170. CCGACGGC  -0.2 ± 0.038
171. GGCTTCAC  -0.204 ± 0.1
172. CGGTATTC  -0.204 ± 0.072
173. AGCGCCTG  -0.212 ± 0.01
174. TCAGCCGA  -0.258 ± 0.094
175. GGCCGGCC  -0.285 ± 0.0086
